{
  "source": "PubChem BioAssay (EPA / NIEHS)",
  "note": "Several values for one entry are separate records, joined by “and”; a condition that tells them apart may be missing. Equal values may be shown once. Inconclusive results are not listed. More than one record can exist for a structure, and the calls need not agree. Activity calls are given as the source filed them. The calls were made as follows: active = hit-call score of the fitted dose curve at least 0.9, where 1 is the maximum; inconclusive = response in the unintended direction; inactive = score below 0.9.",
  "data": [
    {"test": "ACEA_ER_80hr: ACEA Biosciences xCELLigence Real-Time Cell Analysis on Estrogen Receptor Agonism for Proliferation (AID 2282667)", "settings": "T47D proliferation, impedance (xCELLigence), 80 h", "procedure": "ACEA_ER is a cell-based, single-readout assay that uses T47D, a human breast cell line, with measurements taken at 80 hours after chemical dosing in a 96-well plate, although TO2 (mc0.srcf) used a 384-well plate. Differences in plate size can be ignored given data normalization.ACEA_ER_80hr is one of two assay component(s) measured or calculated from the ACEA_ER assay. It is designed to make measurements of real-time cell-growth kinetics, a form of growth reporter, as detected with electrical impedance signals by Real-Time Cell Electrode Sensor (RT-CES) technology.Data from the assay component ACEA_ER_80hr was analyzed into 1 assay endpoint. This assay endpoint, ACEA_ER_80hr_Positive, was analyzed in the positive analysis fitting direction relative to DMSO as the negative control and baseline of activity. Using a type of growth reporter, measures of the cells for gain-of-signal activity can be used to understand the signaling at the pathway-level as they relate to the gene ESR1. Furthermore, this assay endpoint can be referred to as a primary readout, because this assay has produced multiple assay endpoints where this one serves a signaling function. To generalize the intended target to other relatable targets, this assay endpoint is annotated to the nuclear receptor intended target family, where the subfamily is steroidal.\nThe xCELLigence system Multi-E-Plate stations were used to measure the time-dependent response to chemicals. Each compound was tested in an eight-point, 1:4 serial dilution series starting at a maximum final concentration of 100 uM. A maximum starting concentration of 0.5% DMSO was present in the 100 uM chemical samples and was diluted along with the test article dilution series. The screen was performed in biological duplicate using two separate, 96-well, E-Plates 96 for each dilution series (n = 2). Positive controls (MG132 and E2) and a negative control (assay media) were tested in quadruplicate on each testing plate. […] Reference compounds were tested with 8 concentrations with 1:5 serial dilutions. All screening was carried out by ACEA Biosciences, Inc. (San Diego, CA). T-47D cells purchased from ATCC were maintained in RPMI1640 media supplemented with 10% characterized fetal bovine serum (FBS). […] Cells were then detached and seeded in E-Plates 96 in assay medium. After overnight monitoring of growth once every hour, compounds were added to […] cells and remained in the medium until the end of the experiment. Cellular responses were then recorded once every 5 min for the first 5 h, and once every hour for an additional 100 h.", "values": [
      {"compound": "CCN(Cc1c(F)cccc1Cl)c1c([N+](=O)[O-])cc(C(F)(F)F)cc1[N+](=O)[O-]", "AC50": "2.12 µM (active)"},
      {"compound": "CCCCOC(=O)[C@@H](C)Oc1ccc(Oc2ccc(C(F)(F)F)cn2)cc1", "AC50": "13.7 µM (active)"},
      {"compound": "C#CCOC(=O)[C@@H](C)Oc1ccc(Oc2ncc(Cl)cc2F)cc1", "outcome": "inactive"},
      {"compound": "N[C@@H](Cc1cc(I)c(Oc2ccc(O)c(I)c2)c(I)c1)C(=O)O", "AC50": "40 µM (active) and 25 µM (active)"},
      {"compound": "C[C@]12CC[C@@H]3c4ccc(O)cc4C[C@@H](CCCCCCCCCS(=O)CCCC(F)(F)C(F)(F)F)[C@H]3[C@@H]1CC[C@@H]2O", "note": "(some centres not stated)", "AC50": "6.15 µM (active) and 9.53 µM (active)"},
      {"compound": "CCCOC(=O)c1ccc(C(=O)OCCC)nc1", "outcome": "inactive"},
      {"compound": "CC1(C)C(C=C(Cl)Cl)C1C(=O)OCc1cccc(Oc2ccccc2)c1", "note": "(configuration not stated)", "outcome": "inactive"},
      {"compound": "COCCO", "outcome": "inactive"},
      {"compound": "CC(=O)S[C@@H]1CC2=CC(=O)CC[C@]2(C)[C@H]2CC[C@@]3(C)[C@@H](CC[C@@]34CCC(=O)O4)[C@H]12", "outcome": "inactive", "AC50": "10.7 µM (active) and 174 nM (active)"},
      {"compound": "OB(O)O", "outcome": "inactive"},
      {"compound": "CCCN(CCC)c1c([N+](=O)[O-])cc(C(F)(F)F)c(N)c1[N+](=O)[O-]", "outcome": "inactive"},
      {"compound": "CCSC(=O)N(CC(C)C)CC(C)C", "outcome": "inactive"},
      {"compound": "CCOC(=O)c1ccc(O)cc1", "AC50": "11.4 µM (active) [middle of 4 runs]"},
      {"compound": "CCOC(=O)C(C)Oc1ccc(Oc2cnc3cc(Cl)ccc3n2)cc1", "note": "(configuration not stated)", "outcome": "inactive"},
      {"compound": "COC(=O)c1ccccc1C(=O)O", "outcome": "inactive"},
      {"compound": "CCCN(CCC)C(=O)SCC", "outcome": "inactive"},
      {"compound": "CC(C)CCCCCCc1ccc(O)cc1", "AC50": "320 nM (active) [middle of 4 runs]"},
      {"compound": "O=C(O)c1ccccc1", "outcome": "inactive"},
      {"compound": "CCCCN(CCCC)C(=S)S", "AC50": "89.4 µM (active)"},
      {"compound": "CCOC(=O)NCCOc1ccc(Oc2ccccc2)cc1", "outcome": "inactive"},
      {"compound": "O=C(Nc1ccc([N+](=O)[O-])cc1Cl)c1cc(Cl)ccc1O", "outcome": "inactive"},
      {"compound": "O=C(c1ccc(O)cc1O)c1ccc(O)cc1O", "AC50": "756 nM (active) and 805 nM (active) and 548 nM (active)"},
      {"compound": "CCCCC(CC)CN1C(=O)C2C3C=CC(C3)C2C1=O", "note": "(configuration not stated)", "outcome": "inactive"},
      {"compound": "CCN(CC)C(=O)c1cccc(C)c1", "outcome": "inactive"},
      {"compound": "C[C@]12C[C@H](O)[C@H]3[C@@H](CCC4=CC(=O)CC[C@@]43C)[C@@H]1CC[C@@H]2C(=O)CO", "AC50": "32.8 nM (active) and 26.6 nM (active) and 102 nM (active)"},
      {"compound": "Cc1nn(C)c(Oc2ccccc2)c1C=NOCc1ccc(C(=O)OC(C)(C)C)cc1", "AC50": "0.00439 µM (active)"},
      {"compound": "COc1c(Cl)ccc(Cl)c1C(=O)O", "outcome": "inactive"},
      {"compound": "C#C[C@]1(O)CC[C@H]2[C@@H]3CCC4=CC(=O)CC[C@@H]4[C@H]3CC[C@@]21CC", "AC50": "2.58 nM (active) and 3.4 nM (active) and 143 nM (active)"},
      {"compound": "O=C(c1ccccc1)C1CCCCC1", "AC50": "9.92 µM (active) and 6.21 µM (active) and 50 µM (active)"},
      {"compound": "CCCCOC(=O)C(C)Oc1ccc(Oc2ccc(C(F)(F)F)cn2)cc1", "note": "(configuration not stated)", "AC50": "0.0178 µM (active)"},
      {"compound": "CCCCN(CCC(=O)OCC)C(C)=O", "outcome": "inactive"}
    ]}
  ]
}
